From PubChem BioAssay AID1671190 (National Center for Advancing Translational Sciences (NCATS), 2021)
Out of some 580,000 compounds screened, about 6,100 (1.1%) were called active. About 15% were inconclusive and are not listed. The call rests on the fitted dose curve; in most records, active means well fitted inhibition curve with a large enough effect; inconclusive means small, poorly fitted or top-dose-only effect, or another doubt; inactive means no such curve, though single readings can be large or run the other way. The list comes from a sample in which actives are over-represented; it also holds similar structures and randomly drawn compounds.

biological target: Polyunsaturated fatty acid lipoxygenase ALOX12 (Homo sapiens) (UniProt P18054); assay: Primary qHTS assay for inhibitors of human arachidonate 12S-lipoxygenase (ALOX12): Round 2; settings: purified 12hLO, xylenol orange hydroperoxide absorbance; series mostly up to 108 µM; activity change, negative = inhibition: at the top concentration
How it was run: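 Purified human 12hLO at 150 nM in 25 mM Hepes, 0.01% Triton X-100, pH 7.0, preincubated 15 min at room temperature with compound. Reaction started with 40 uM arachidonic acid, 30 min at room temperature. Hydroperoxide measured by Fe-xylenol orange, 573/405 nm absorbance ratio.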
On the % scale 0 is the no-effect control and ±100 the full control effect; potency means the concentration at half of the fitted maximal effect.

Sequence of Polyunsaturated fatty acid lipoxygenase ALOX12 (Homo sapiens) (P18054 whole entry, looked up): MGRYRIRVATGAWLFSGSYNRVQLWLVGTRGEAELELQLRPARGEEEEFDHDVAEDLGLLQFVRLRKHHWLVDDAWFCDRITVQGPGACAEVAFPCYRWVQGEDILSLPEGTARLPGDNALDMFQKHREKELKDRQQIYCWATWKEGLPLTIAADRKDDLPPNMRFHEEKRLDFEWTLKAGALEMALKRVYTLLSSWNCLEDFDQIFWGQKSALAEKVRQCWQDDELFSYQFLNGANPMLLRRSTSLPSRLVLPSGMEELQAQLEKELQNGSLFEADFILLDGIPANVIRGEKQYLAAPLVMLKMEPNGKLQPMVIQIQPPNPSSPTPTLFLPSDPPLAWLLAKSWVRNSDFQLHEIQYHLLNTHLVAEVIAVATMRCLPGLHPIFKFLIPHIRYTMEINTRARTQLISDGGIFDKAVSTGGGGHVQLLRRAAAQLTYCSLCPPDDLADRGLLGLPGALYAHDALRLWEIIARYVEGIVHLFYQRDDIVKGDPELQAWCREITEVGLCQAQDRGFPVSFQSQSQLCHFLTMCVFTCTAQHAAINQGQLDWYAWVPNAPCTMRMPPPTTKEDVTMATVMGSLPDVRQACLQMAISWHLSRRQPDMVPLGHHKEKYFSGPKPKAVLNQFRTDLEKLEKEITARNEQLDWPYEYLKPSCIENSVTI

Structure (SMILES) | activity change, negative = inhibition | Potency
COC(=O)c1c(CN2CCC(C(N)=O)CC2)nc2ccccc2c1C | -1.28% (inactive) | 
Cc1occc(=O)c1OCc1noc(C(=O)NCc2ccc(Cl)cc2)n1 | 30.8% (inactive) | 
O=C(c1cccnc1)N(c1cc2sc(=O)oc2c2ccccc12)S(=O)(=O)c1ccccc1 |  | 15.8 µM (active)
Cc1ccc(/C=N/Nc2ccccc2C(F)(F)F)cc1 | 37.1% (inactive) | 
CSc1ccc(C(=O)N2CCC(n3nccc3NC(=O)CC(C)C)CC2)cc1 | 0.71% (inactive) | 
CCCCCCSc1ccc([C@@H]2[C@H]3C(=O)N(CC)C(=O)[C@H]3[C@]3(C(=O)OC)CCCCN23)cc1 | 44.9% (inactive) | 
O=C(CCN1C(=O)c2ccccc2S1(=O)=O)Nc1ccc(S(=O)(=O)N2CCCC2)cc1 | -55.7% (inactive) | 
Cc1ccc(C)c(NC(=S)NNC(=S)Nc2ccc(C(C)C)cc2)c1 |  | 35.5 µM (active)
COCc1[nH][nH]c(=O)c1C=Nc1ccc(F)cc1F |  | 12.6 µM (active)
CC(C)OCC(=O)N1CCN(c2nc(-c3ccccc3)nc3c2CCC3)CC1 | 1.77% (inactive) | 
CC(=O)c1ccc(NC(=O)[C@@]2(CC(=O)O)CC(c3ccc(Br)cc3)=NO2)cc1 |  | 44.7 µM (active)
COc1ccc(C(=O)NC[C@@H]2C=C(C)[C@H](Cc3nnc(-c4cncn4C)o3)C[C@H]2C(C)C)cc1 | 5.16% (inactive) | 
CC(=O)Oc1cccc(N2C(=O)CC(Nc3ccc(N4CCOCC4)cc3)C2=O)c1 (configuration not stated) |  | 35.5 µM (active)
CCOc1cccc(/C=N/N2C(=O)CSC2=S)c1O |  | 31.6 µM (active)
CCN(CC)C(=O)C1=C(C)N(Cc2ccc(F)cc2)C(=O)C(CC(=O)NC2CCCC2)C1 (configuration not stated) |  | inactive
O=C(CCn1ccc(=O)[nH]c1=O)N[C@@H]1COCC[C@@H]1OCc1ccccc1 | 19.4% (inactive) | 
O=C(CCc1c[nH]c2ccccc12)NCCc1cccnc1 | -7.37% (inactive) | 
Cc1c(Cl)cccc1NC(=S)NCCSc1ccc(Cl)cc1 | -85.7% (inactive) | 
CCCCC(=O)Nc1ccccc1C(C)CC (configuration not stated) | 2.54% (inactive) | 
CCOC(=O)/C=C/c1ccc(C(F)(F)F)cc1S(=O)(=O)NC(C)(C)C | -28.5% (inactive) | 
N#Cc1cccc(NC(=O)CSc2nnc(Cc3ccccc3)o2)c1 | -6.14% (inactive) | 
O=S1(=O)CC(N2CCN(CCO)CC2)CN1Cc1cn(Cc2ccc(Cl)cc2)nn1 (configuration not stated) |  | 25.1 µM (active)
CCc1c(C)sc(NC(=O)c2cccs2)c1C(N)=O |  | 20 µM (active)
Cc1ccc(-c2csc(Nc3ccccc3)n2)c(C)c1 | -61.9% (inactive) | 
Cc1ccc(C(=O)Nc2ccc3c(N4CCCCC4)ncnc3c2)s1 | 0.475% (inactive) | 
COc1cccc(CN2Cc3cc(NC(=O)Cc4cccs4)ccc3OC(C)C2=O)c1OC (configuration not stated) | -4.41% (inactive) | 

Structure (SMILES) | activity change, negative = inhibition | Potency
COc1ccc(Cc2nnc(SCc3nc4ccccc4c(=O)[nH]3)n2CC(C)C)cc1 | 5.98% (inactive) | 
O=C(NCCc1ccccc1)Oc1ccc(Cl)cc1 | 0% (inactive) | 
O=C(NCc1coc(-c2cccs2)n1)C1CCCN(C(=O)c2ccc(F)cc2)C1 (configuration not stated) | -2.26% (inactive) | 
COc1cccc(S(=O)(=O)N2CCCCCCNC(=O)[C@@H]3CCC[C@@H]32)c1 | -4.62% (inactive) | 
Cc1ccc(S(=O)(=O)/N=C(/NC(=S)Nc2c(C)n(C)n(-c3ccccc3)c2=O)c2ccccc2)cc1 |  | 28.2 µM (active)
CC(C)C(=O)NC(NC(=S)Nc1ccccc1)C(Cl)(Cl)Cl (configuration not stated) | -14.2% (inactive) | 
Cc1nc(C)c(C(=O)N2CCC(N3C(=O)C4(CCCC4)C3c3ccccc3)CC2)s1 (configuration not stated) | 58% (inactive) | 
CN1CCN(c2ccc3nnc(C4CCC4)n3n2)CC1 | 54.1% (inactive) | 
COc1ccc(/C=C/C2=CC(C)(C)NC(=S)N2)c(OC)c1 |  | 39.8 µM (active)
Cc1noc(/C=C/c2ccco2)c1S(=O)(=O)N1CCC(C(=O)Nc2ccc(Cl)cn2)CC1 | -15.1% (inactive) | 
O=C(NNC(=O)C1(c2ccc(Br)cc2)CCCC1)c1ccccc1 | -11.9% (inactive) | 
Cc1ccccc1Nc1nc(C(=O)NCCCN2CCOCC2)cs1 | 0.395% (inactive) | 
Cc1[nH]nc2c1C(c1ccccc1Br)C1=C(COC1=O)N2 (configuration not stated) | -14.3% (inactive) | 
COCCCNC(=O)CN(C)C(=O)c1cccc(C(F)(F)F)c1 | 5.64% (inactive) | 
Cc1[nH]n(C)c(=O)c1C(=O)c1c(-c2c(Cl)cccc2Cl)noc1C | -37.5% (inactive) | 
Cc1ccc(NC(=O)C2=Cc3sc4c(c3CS2)CCCC4)c(C)c1 |  | 20 µM (active)
CC(C)NC(=O)N1Cc2[nH]cnc2C[C@H]1c1nc(-c2ccc(Cl)cc2)no1 |  | 14.1 µM (active)
CCCc1nc(C#N)c(N2CCN(c3ccccc3)CC2)o1 | -22.7% (inactive) | 
Cc1ccc(/C=C/C(=O)/C=C/c2ccc(C)cc2)cc1 | -13.9% (inactive) | 
COc1cc(C2C(C(=O)c3ccc(C)o3)=C(O)C(=O)N2CCc2ccccc2)ccc1O (configuration not stated) |  | 35.5 µM (active)
CCCCC/C=C/C1=CC(=O)C[C@H](c2ccc(Cl)cc2)C1 |  | 35.5 µM (active)
O=C(Nc1ccccc1F)N1CC2CCC(C1)N2Cc1ccc(-c2cccnc2)cc1 | 0.675% [at 6.33 µM] (inactive) | 
O=C(COC(=O)Cc1ccc(F)cc1)Nc1cc(S(=O)(=O)N2CCOCC2)ccc1N1CCCC1 | 10.8% (inactive) | 
COc1ccc(C(=O)OCc2ccc(Br)cc2)c(OC)c1 | -24.9% (inactive) | 
Cc1noc(C)c1C(=O)N1CCCC2(Cc3ccccc3CN2C(=O)C2CCCC2)C1 (configuration not stated) | 2.72% [at 12.5 µM] (inactive) | 
O=C(c1cccc(Cl)c1)N1CCC2(CC1)NCc1ccccc1NC2=O | 3.75% [at 6.33 µM] (inactive) | 

Structure (SMILES) | activity change, negative = inhibition | Potency
CN(c1ccccc1)c1cc(=O)c2ccnc(-c3ccc(CO)cc3)c2o1 | -12.8% [at 176 µM] (inactive) | 
Cc1ccc(-n2ccc(C=O)c2)c(C)c1 | 9.12% (inactive) | 
Cc1ccccc1S(=O)(=O)N1CCCC(CCC(=O)NCC2CCCCC2)C1 (configuration not stated) | 16.3% (inactive) | 
O=C(NCCCN1CCCC1=O)c1csc(N2CCN(c3ccccc3F)CC2)n1 | -8.23% (inactive) | 
CC(C)C(=O)N/N=C/c1ccc(Cl)cc1 | -13.7% (inactive) | 
Cc1cc(C(=O)OCC(=O)NC(=O)c2ccccc2)c2ccccc2n1 | 8.94% (inactive) | 
COc1cc(C2C(C(=O)c3sc(C)nc3C)=C(O)C(=O)N2CCN(C)C)cc(OC)c1OC (configuration not stated) | 3.5% (inactive) | 
COc1ccc(OCCSC(C)C(N)=O)cc1 (configuration not stated) | 0.76% (inactive) | 
CC(C)c1ccc(/C=N/NC(=O)c2cc(C3CC3)nc3ccccc23)cc1 | -1.68% (inactive) | 
CCOc1ccc(S(=O)(=O)N2CCC(C(=O)NCc3ccccn3)CC2)cc1Cl | -25.1% (inactive) | 
N#Cc1ccc(C(C(=O)NCc2ccccc2)n2c(=O)c(-c3ccco3)nc3ccccc32)cc1 (configuration not stated) |  | 17.8 µM (active)
Cc1ccc(CN2CCC3(Cc4ccccc4CNC3=O)C2)cc1 (configuration not stated) |  | 28.2 µM (active)
COc1ccc(CCN2C(=O)c3[nH]nc(-c4ccccc4O)c3C2c2ccc(C)cc2)cc1OC (configuration not stated) | -5.81% (inactive) | 
COC(=O)c1ccc(/C=C2\Oc3cc(OS(C)(=O)=O)cc(C)c3C2=O)cc1 | -17.5% (inactive) | 
Fc1ccc(OC2CN(Cc3cccnc3)C2)c(F)c1 | 10.3% [at 12.5 µM] (inactive) | 
Fc1ccc(NCC23CC4CC(CC(C4)C2)C3)cc1 | 2.88% (inactive) | 
C=C(Br)CNCc1ccccc1 | -24.8% (inactive) | 
CN(CCCNC1CCC2(CCNCC2)CC1)c1ccccc1 |  | 10 µM (active)
CCCn1c(C)c(C)c(-c2nc3ccccc3[nH]2)c1NC(=O)CC(C)C | -30% (inactive) | 
COc1ccc2cc(/C=C(/CC(=O)O)c3nc4ccccc4s3)ccc2c1 | -87.4% (inactive) | 
O=C(O)c1ccc(S(=O)(=O)Nc2cc(F)ccc2OCC(F)(F)F)cc1 | -0.0528% (inactive) | 
CCOC(=O)COc1ccc2c(=O)c(-c3ccc(OC)c(OC)c3)c(C)oc2c1 | 7.48% (inactive) | 
CCCCc1nc2sc(C(=O)OCC)c(N)c2c2c1COC(C)(C)C2 | 10.5% (inactive) | 
COc1cc(C2/C(=C(\O)c3ccc4c(c3)CC(C)O4)C(=O)C(=O)N2Cc2ccco2)ccc1O (configuration not stated) | -13.7% (inactive) | 
COc1ccc(C(=O)NC(=S)NNC(=O)CCc2ccccc2)cc1 |  | 12.6 µM (active)
CCOC(=O)/C=C/c1ccc(N)cc1 | 0.135% (inactive) | 

Structure (SMILES) | activity change, negative = inhibition | Potency
CCOc1ccc(Cl)cc1-c1cc(C(=O)NCc2cccs2)[nH]n1 | 2.11% (inactive) | 
COc1ccccc1-c1nc(N2CCN(C)CC2)c2ccccc2n1 |  | 28.2 µM (active)
COC(=O)c1ccc(OCc2cccc(C#N)c2)c(OC)c1 | -23.9% (inactive) | 
O=C1COc2ccc(C(=O)COC(=O)c3nn(Cc4ccccc4)c(=O)c4ccccc34)cc2N1 | -18.9% (inactive) | 
Cc1ccccc1-c1cc(C(=O)NCCN2CCNC2=O)c2c(c1)N(C)CCO2 | 1.66% [at 176 µM] (inactive) | 
Cc1ccccc1OCCN(C)Cc1cc(=O)oc2cc(O)ccc12 | -23.4% (inactive) | 
COc1ccc(-c2noc(C(=O)O)c2[C@@H](C)NS(=O)(=O)c2ccccc2)cc1 | 24.3% [at 176 µM] (inactive) | 
Cc1oc(-c2ccccc2)nc1C(=O)NC(C1CC1)C1CC1 | -4.72% (inactive) | 
COc1ccc(CC(=O)Nc2ccc(-c3nc4ccccc4s3)c(C)c2)cc1 | -8.77% (inactive) | 
CC(C)CC(N=C1NC(C)(C)Cc2ccccc21)C(=O)O (configuration not stated) | 26.9% (inactive) | 
CCOC(=O)c1nc2ccccc2nc1NCc1ccc(C)cc1 | -2.85% (inactive) | 
CC1(C)CC(=O)C/C(=N/NC(=O)c2ccc(NC(=O)C3CC3)cc2)C1 | -1.6% (inactive) | 
CC(C)OC(=O)c1ccc(NCc2cc(O)ccc2O)cc1Cl |  | 10 µM (active)
O=C(CSc1ncnc2sc3c(c12)CCCC3)Nc1ccc(F)cc1 | -0.335% (inactive) | 
COCCN1C(=O)C(=O)/C(=C(/O)c2ccc(S(=O)(=O)N3CCOCC3)cc2)C1c1ccc(OC)c(OC)c1 (configuration not stated) | -19.4% (inactive) | 
Cn1c(C(=O)NCCNC(=O)c2cccc(F)c2)cc2ccccc21 | 16.2% (inactive) | 
Clc1cccc(CN2CCN(Cc3nnsc3Cl)CC2)c1 | 22.4% (inactive) | 
CCC(Oc1ccc(Br)cc1)C(=O)O (configuration not stated) | -20.7% (inactive) | 
CC(C)c1noc(-c2cn(C3CCN(C(=O)COc4ccc(F)cc4)CC3)nn2)n1 | 26.4% (inactive) | 
CC(=O)Oc1ccc(N(C(C)=O)S(=O)(=O)c2ccc3ccccc3c2)cc1Br | 0% (inactive) | 
C/C(=N\NC(=O)C1CC1)C(C)C | 31.5% (inactive) | 
CCOC(=O)c1c(C)oc2ccc(N(C(=O)c3ccncc3)S(=O)(=O)c3ccc(CC)cc3)cc12 | 0% (inactive) | 
COc1ccc(OC)c(CNC(=O)c2cc3c(s2)-c2c(C)cccc2OC3)c1 | -1.33% (inactive) | 
Cc1ccc(-c2noc([C@@H]3Cc4nc[nH]c4CN3C(=O)Nc3ccccc3)n2)cc1 | 11.7% [at 176 µM] (inactive) | 
